Myeloid diff 2 = myeloid differentiation induction | ER-HoxA9 myeloid progenitors, lysozyme-GFP differentiation, flow cytometry | calls only at 10 µM | 360,000 compounds, 1% hits;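 active means normalized GFP-positive differentiation at or above the plate's own cutoff, the solvent-only control mean plus 3 SD; inconclusive means no clear call, values can overlap the other calls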;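 further: cells exposed to compound for four days before flow analysis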
SKN-1 inh = blocks SKN-1 activity in C. elegans | C. elegans VP596 Pgst-4::GFP/RFP ratio, acrylamide-induced, 24 h | inhibition, % at 21.8 µM | 360,000 compounds, 0.49% hits | AID 624304;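 active means interference check ratio from 0.5 to 1.5 plus GFP to RFP signal ratio inhibition reaching or exceeding a fixed threshold, cut at about 30% in these data, passing the limit was not always enough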
ATG4B inhibitor = blocks human ATG4B protease cleavage of LC3 substrate. Q9Y4P1. ATG4B cleavage of LC3-PLA2, NBD-HPC fluorescence, 1 h. inhibition, % at 8.33 µM. 340,000 compounds, 0.51% hits; in the data active means inhibition above about 40%
M1 PAM = potentiates human M1 receptor response to acetylcholine | P11229 | CHO-K1 hM1, Fluo-8 calcium fluorescence, ACh EC20; 0% = ACh EC20, 100% = maximal ACh | activation, % at 3 µM | 360,000 compounds, 0.088% hits | AID 588819; in the data active means activation above about 19%, passing the limit was not always enough
Target sequence (P11229 whole entry, looked up): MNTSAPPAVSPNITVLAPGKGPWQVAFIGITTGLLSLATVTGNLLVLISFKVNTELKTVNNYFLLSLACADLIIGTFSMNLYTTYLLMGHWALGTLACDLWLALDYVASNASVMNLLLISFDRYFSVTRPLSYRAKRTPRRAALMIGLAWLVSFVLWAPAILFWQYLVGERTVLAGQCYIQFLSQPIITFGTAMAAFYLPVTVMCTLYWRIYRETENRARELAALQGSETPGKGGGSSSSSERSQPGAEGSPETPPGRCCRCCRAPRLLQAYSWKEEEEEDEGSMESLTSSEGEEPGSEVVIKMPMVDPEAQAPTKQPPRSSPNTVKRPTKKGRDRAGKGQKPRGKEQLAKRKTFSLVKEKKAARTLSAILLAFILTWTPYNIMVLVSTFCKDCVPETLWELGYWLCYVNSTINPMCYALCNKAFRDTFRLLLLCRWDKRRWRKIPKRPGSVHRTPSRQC
CHRM1 antagonist = blocks human M1 muscarinic receptor; inhibition, % at 3 µM; P11229; CHO-K1 hM1, Fluo-8 calcium fluorescence, ACh EC80 antagonist; 360,000 compounds, 1.3% hits;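 active means percent inhibition above its own plate's cutoff, namely the mean of that plate's compound wells plus 3 SD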;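 further: peak over basal fluorescence ratio during 140 s after agonist addition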
CHRM1 agonist = human M1 muscarinic receptor agonism | 360,000 compounds, 0.33% hits | activation, % at 3 µM | AID 588814 | CHO-K1 hM1, Fluo-8 calcium fluorescence, agonist mode; 0% DMSO, 100% acetylcholine EC100;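 active means activation above the run's mean compound activation plus 3 SD, cut at about 16% in these data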;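 further: peak over basal fluorescence ratio within a 140 s kinetic read after compound addition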
Myeloid diff = promotes myeloid progenitor differentiation; shares compounds with Myeloid diff 2; ER-HoxA9 myeloid progenitors, GFP/Mac1 double-positive flow; calls only; 2,300 compounds, 2% hits; AID 651706;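 active means share of green or green-and-red cells above 9 and 9% in run 1 or 4 and 3% in run 2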
GFP autofluor = compound fluorescence in myeloid differentiation counter-screen. shares compounds with Myeloid diff 2. ER-HoxA9 myeloid progenitors, no estrogen, GFP autofluorescence flow cytometry; vehicle wells 0%, positive control 100%. fluorescence response, % (concentration not given with the values). 2,300 compounds, 7.4% hits. AID 651707;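 active means over 5% cells positive for green fluorescent reporter, or over 2% positive for both it and APC stain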
Each line names hits and unclear results; the compound was inactive in the other large screens (follow-up assays come after a bar, where shown). In the library only some 3.5% were active in any assay of this set; here they are far more common.

Cc1nc(C)n(CC(C)C(=O)N2CCN(S(=O)(=O)c3ccccc3)CC2)n1 (centres undefined)	none
CCOc1cc(C(=O)Nc2cc(C(=O)OC)ccc2C)ccc1OCC(=O)N1CCOCC1	none
COc1cc(CN2CC(=O)N(c3ccc(C)cc3)C2=S)cc(OC)c1OC	none
COC(=O)c1oc2ccc(Br)cc2c1-n1cccc1	none
CN(C(=O)COC(=O)c1ccc[nH]c1=O)C1CCCCC1	none | Myeloid diff inactive | GFP autofluor inactive
COc1ccc(Nc2nnc(SCc3cn4c(C)cccc4n3)s2)cc1	Myeloid diff 2 active | Myeloid diff inactive | GFP autofluor inactive
CCOc1ccccc1-n1c(SCC(=O)N(C(C)C)C(C)C)nnc1-c1cccnc1	none | Myeloid diff inactive | GFP autofluor inactive
CCOC(=O)/C=C1\Nc2ccccc2OC1=O	Myeloid diff 2 active | Myeloid diff inactive | GFP autofluor inactive
Cn1c(C(=O)N2CCCC(C(=O)NCc3cccs3)C2)cc2sccc21 (centres undefined)	Myeloid diff 2 active | Myeloid diff inactive | GFP autofluor inactive
CC(=O)c1ccc(C(=O)NC2CCCN(Cc3ccccc3F)C2)cc1 (centres undefined)	none
O=C(NC1CC2CCC1C2)c1ccco1 (centres undefined)	none | Myeloid diff inactive | GFP autofluor inactive
COc1ccccc1CNC(=O)COc1cc(O)c2c(c1)OC(C)(C)CC2=O	none (no result: ATG4B inhibitor)
CC(C)(C)c1ccc(C(=O)NNC(=S)NC(=O)c2cccnc2)cc1	none
Cc1cc(N2CCN(C(=O)c3[nH]c(C(F)(F)F)nc3-c3ccccc3)CC2)c2ccccc2n1	none (no result: ATG4B inhibitor) | Myeloid diff inactive | GFP autofluor 82.1
COc1ccccc1NC(=O)c1cccc(S(=O)(=O)N2CCN(c3ccccc3)CC2)c1	none | Myeloid diff inactive | GFP autofluor inactive
O=[N+]([O-])c1ccc(C[n+]2cccc3c4ccccc4ccc32)cc1	none | Myeloid diff active | GFP autofluor inactive
O=c1ncn(-c2cccc(Cl)c2)c2ccccc12	none
CCc1noc(C)c1C(=O)Nc1ccccc1N1CCOCC1	none
CCOC(=O)c1[nH]c2ccc(Br)cc2c1NC(=O)CCN1CCCC(C)(C)C1	Myeloid diff 2 active, CHRM1 antagonist 90.2 | Myeloid diff inactive | GFP autofluor inactive
c1ccc(COc2ccc(-c3cc4nc(NCCCn5ccnc5)ccn4n3)cc2)cc1	none (no result: ATG4B inhibitor) | Myeloid diff inactive | GFP autofluor inactive
OC(CC1CC12c1ccccc1-c1ncccc12)(c1ccccc1)c1ccccc1 (centres undefined)	none
Cc1noc(C)c1NC(=O)N(C)C[C@H]1Oc2ccc(NC(=O)NC(C)C)cc2C(=O)N([C@H](C)CO)C[C@@H]1C	none
COCCN(C(=O)c1ccco1)c1nc(-c2ccccc2)cs1	none
CCC(=Nc1ccccc1O)C1=C(O)CC(c2ccccc2)CC1=O (centres undefined)	none | Myeloid diff inactive | GFP autofluor 6.6
Cn1ccc(C(=O)OCC(=O)c2ccccc2)n1	Myeloid diff 2 active | Myeloid diff inactive | GFP autofluor inactive
CCOC(=O)C1CCCN(C(=O)COc2ccc(C(=O)c3ccccc3)cc2)C1 (centres undefined)	none
CCN1CCN(Cc2nnc(-c3ccc(C)cc3)o2)CC1	none
Cc1cccc(C)c1NC(=O)Cn1nc(-c2ccccc2)nc1-c1ccccc1	none
CCOc1ccccc1-n1c(SCC(N)=O)nnc1-c1cccnc1	none

Screening results (PubChem)
